Rows were chosen to be rich in hits. Some 3.5% of all compounds tested hit in one or more screens of this group.
RE007 growth inh – less growth of the S. pombe RE007 Vpr strain | Potency, µM (top dose mostly 92.2 µM), most hits filed as inhibitors | 360,000 tested, 0.21% active | S. pombe RE007 Vpr strain, BacTiter-Glo ATP luminescence, 24 h; active = well fitted falling curve with a large enough effect; inconclusive = small, poorly fitted or top-dose-only effect; inactive = no such curve, though single readings can be large or run the other way; note: nearly all actives have a fitted effect of over 50% in size
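Fission yeast strain RE007, carrying one chromosomally integrated HIV-1 vpr copy, was seeded at OD 0.01 in PMG+AL medium with 23 nL pinned compound. After 24 h at 30 °C and 99% humidity, viability was read by BacTiter-Glo luminescence.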
NS1 inh – inhibitors of influenza NS1 protein function; Potency, µM (series often up to 46.1 µM); 270,000 tested, 0.4% active; AID 2326; calls by dose curve; note: actives are rising curves; nearly all actives have a fitted effect of over 50% in size
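Recovery from NS1-induced slow growth read by OD600 in budding yeast switched to galactose assay medium (pH 6.0, -URA) at 1:100 dilution. Compound 23 nl per well; the matching strain lacking NS1 serves as control.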
LmPK inhibitor – inhibitors of Leishmania mexicana pyruvate kinase; Q27686; purified LmPK, Kinase-Glo ATP luminescence, 1 h; 290,000 tested, 0.37% active; Potency, µM (doses to about 57.5 µM), actives largely listed as inhibitors
Target sequence (Q27686 whole entry, looked up): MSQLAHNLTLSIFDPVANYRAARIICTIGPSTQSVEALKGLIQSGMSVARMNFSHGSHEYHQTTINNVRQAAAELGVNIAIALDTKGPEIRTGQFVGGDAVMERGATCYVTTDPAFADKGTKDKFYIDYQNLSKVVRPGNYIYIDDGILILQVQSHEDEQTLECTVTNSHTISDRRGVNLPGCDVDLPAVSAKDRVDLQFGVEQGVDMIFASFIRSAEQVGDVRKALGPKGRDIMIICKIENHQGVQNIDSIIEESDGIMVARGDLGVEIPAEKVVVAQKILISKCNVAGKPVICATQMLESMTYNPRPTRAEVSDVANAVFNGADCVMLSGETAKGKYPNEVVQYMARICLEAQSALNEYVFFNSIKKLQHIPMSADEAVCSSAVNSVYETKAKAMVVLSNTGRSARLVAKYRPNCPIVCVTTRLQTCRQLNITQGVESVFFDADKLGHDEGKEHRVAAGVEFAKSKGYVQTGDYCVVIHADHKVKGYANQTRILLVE
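Pyruvate kinase activity monitored as ATP production (luciferase luminescence). Conditions: 0.1 nM enzyme, 0.5 mM PEP, 0.1 mM ADP, 1 h, RT; normalized against uninhibited and no-enzyme wells.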
Giardia FBPA inh-1 – inhibitors of Giardia lamblia fructose-1,6-bisphosphate aldolase | purified Giardia FBPA | A8B2U2 | Potency, µM (highest dose often 59.6 µM), hits mostly inhibitors | 290,000 tested, 0.71% active; note: nearly all actives have a fitted effect of over 55% in size
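40 nM FBPA preincubated 10 min at RT with compound (up to 57.5 uM final), then substrate plus GAPDH/TPI/NAD/arsenate coupling and diaphorase/resazurin added. Fluorescence read after 20 min at RT, 525/598 nm.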
Sm TGR block – S. mansoni TGR enzyme inhibition; Q962Y6; purified TGR, DTNB reduction, TNB absorbance 405 nm; Potency, µM (top dose mostly 114 µM), actives largely listed as inhibitors; 360,000 tested, 3% active; AID 485364; note: nearly all actives have a fitted effect of over 60% in size
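First, TGR (20 nM dispensed) and NADPH were mixed with compound. Second, a 15 min room-temperature incubation followed. Third, further NADPH and then DTNB were added to start the reaction. Finally, TNB absorbance was monitored kinetically.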
Tb PYK inh – blocks Trypanosoma brucei pyruvate kinase; 410,000 tested, 0.12% active; Potency, µM (doses to about 76.8 µM), hits mostly inhibitors; Q57TT1; AID 624173; TbPYK enzyme, Kinase-Glo Plus ATP luminescence, 45 min; note: nearly all actives have a fitted effect of over 50% in size
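Luminescence from Kinase-Glo Plus, added after a 45-minute room-temperature reaction, served as the end-point read-out. The enzyme and substrate were preincubated with compound before ADP (130 uM final) initiated turnover. Concentration-effect curves came from normalized qHTS data.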
Giardia growth – Giardia lamblia growth inhibition; Giardia lamblia trophozoite growth inhibition; 1,500 tested, 5% active; AID 2785; Potency, µM (doses to about 57.5 µM), most hits filed as inhibitors; shares compounds with Giardia FBPA inh-1;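 note: trophozoites exposed to compound for 48 h at 37 °C; nearly all actives have a fitted effect of over 70% in size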
Mammal cell tox – counter-screen for Giardia aldolase inhibitors: mammalian cell toxicity | Potency, µM (titrated, usually from 57.5 µM), hits mostly inhibitors | mammalian cell viability counter-screen, qHTS | 1,500 tested, 4% active | AID 2786 | shares compounds with Giardia FBPA inh-1;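 note: Chinese hamster ovary cells used as mammalian cytotoxicity surrogate; viability measured as cellular ATP by luminescence; compound exposure lasted 48 h before reading; nearly all actives have a fitted effect of over 60% in size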
Giardia FBPA inh-2 – confirmation of Giardia fructose-bisphosphate aldolase inhibitors; purified Giardia aldolase enzyme activity, qHTS; shares compounds with Giardia FBPA inh-1; 1,500 tested, 5% active; Potency, µM (titrated, usually from 57.5 µM), usual class: inhibitors; AID 2787; note: nearly all actives have a fitted effect of over 45% in size
Rabbit aldolase – rabbit FBP aldolase inhibition by Giardia aldolase hits | Potency, µM (top dose mostly 57.5 µM), most hits filed as inhibitors | 1,500 tested, 4% active | Rabbit muscle FBPA enzyme inhibition, selectivity counter-screen | shares compounds with Giardia FBPA inh-1; note: nearly all actives have a fitted effect of over 60% in size
GAPDH counter – GAPDH inhibition flagged for Giardia aldolase hits; shares compounds with Giardia FBPA inh-1; GAPDH coupling enzyme counterscreen, biochemical, qHTS; Potency, µM (titrated, usually from 57.5 µM), hits mostly inhibitors; 1,500 tested, 6% active; note: nearly all actives have a fitted effect of over 55% in size
Numbers stand for hits; – = inactive; ? = inconclusive; · = not tested or not shown; [ ] = dose if it differs, or a comment. Unless noted, calls come from the whole dose curve; as a rule, active = well fitted curve in the direction sought with a large enough effect; inconclusive = small, poorly fitted or top-dose-only effect, or another doubt; inactive = no such curve, though single readings can be large; an effect the other way counts as inactive or inconclusive.

SMILES | RE007 growth inh | NS1 inh | LmPK inhibitor | Giardia FBPA inh-1 | Sm TGR block | Tb PYK inh | Giardia growth | Mammal cell tox | Giardia FBPA inh-2 | Rabbit aldolase | GAPDH counter
Cc1cc(C)cc(C(=O)N2CC(=O)Nc3ccccc32)c1 | – | – | – | – | – | – | · | · | · | · | ·
COc1ccc(N2CCN(C(=O)CCn3c(=O)[nH]c4cc(OC)c(OC)cc4c3=O)CC2)cc1 | · | · | · | · | – | – | · | · | · | · | ·
CN1CC[C@@]2(C)c3cc(O)ccc3N(C)C2O1 (stereo partly drawn) | · | · | · | 0.629µM | · | – | ? | – | 2.51µM | 3.55µM | 4.47µM
O=C(N/N=C/c1ccccn1)c1cc([N+](=O)[O-])cc([N+](=O)[O-])c1 | – | · | – | 9.98µM | – | – | 25.1µM | ? | – | – | –
O=C(N/N=C/c1ccccn1)c1cc(C2CC2)[nH]n1 | – | – | – | 17.7µM | – | – | ? | – | – | – | –
COc1ccc(NS(=O)(=O)c2ccc(NC(=O)c3ccc(Br)cc3)cc2)nn1 | – | – | – | – | · | – | · | · | · | · | ·
CCOC(=O)c1cnc(-n2nc(C)cc2C)[nH]c1=O | – | – | – | 4.5µM | – | – | – | – | – | – | –
COc1cc(C(=O)NC(=S)N2CCCCCC2)cc(OC)c1OC | – | · | – | 15.8µM | – | – | ? | – | – | – | –
CN1CCN(C(c2ccc(F)cc2)c2ccc3cccnc3c2O)CC1 (stereo not drawn) | – | · | · | · | · | – | · | · | · | · | ·
Cc1ccc(N2C(=O)[C@@H]3C(C(=O)CCN4C(=O)c5ccccc5C4=O)=NN[C@@H]3C2=O)cc1 | – | – | – | – | – | – | · | · | · | · | ·
Cc1ccc(C(=O)N/N=C\c2ccc([N+](=O)[O-])o2)cn1 | – | – | – | 11.2µM | ? | – | 3.16µM | – | – | – | –
COc1cc(/C=N/Nc2nc(C)cc(C)n2)cc(OC)c1OC | – | – | – | 16µM | – | – | – | – | – | – | –
Cc1cnc(CNc2ncncc2-c2ccoc2)cn1 | · | · | · | – | · | · | · | · | · | · | ·
Cc1ccc(OCCOCCN2CCCCC2)c([N+](=O)[O-])c1 | – | – | – | 19.9µM | · | – | – | – | – | – | –
O=C(c1cccc(C(=O)N2CCN(c3ncccn3)CC2)c1)N1CCN(c2ncccn2)CC1 | – | – | – | – | – | – | · | · | · | · | ·
Cc1ccc(C2C=C(c3ccccc3)Nc3nc(NS(=O)(=O)c4ccc(C)cc4)nn32)cc1 (stereo not drawn) | · | · | · | · | – | – | · | · | · | · | ·
CCn1c(CCc2ccccc2)nc2ccccc21 | – | – | – | 14µM | – | – | – | – | – | – | –
COC(=O)C1=C(O)/C(=C\c2cc(C)n(-c3ccc(F)cc3)c2C)N=C1C | – | · | –[11.5 µM] | 15.8µM | 28.2µM | – | –[10.4 µM] | – | – | – | –
O=C1CSC(=S)N1N1C(=O)c2cccc([N+](=O)[O-])c2C1=O | · | · | ? | 18µM | ? | · | ? | – | – | – | –
COCCn1c2c([n+](Cc3cnccn3)c1C)C(=O)c1ccccc1C2=O | · | · | · | · | · | – | · | · | · | · | ·
CC1(C)CC(=O)C(/C=N/c2ccccn2)=C(O)C1 | – | – | – | – | – | – | · | · | · | · | ·
CCN1C/C(=C/c2cccs2)c2nc3ccccc3c(C(=O)O)c2C1 | – | – | – | ? | ? | ? | · | · | · | · | ·
CCOc1ccccc1CN(CCc1ccc2c(c1)OCO2)Cc1ccc(CC)cc1 | · | · | · | · | – | – | · | · | · | · | ·
CN(C)c1ccc2nc3ccc(=[N+](C)C)cc-3sc2c1 | ? | · | – | ? | ? | ? | · | · | · | · | ·
CC1(C)CC(=O)C(/C=N/n2cnc3ccccc3c2=O)=C(O)C1 | – | – | – | 17.7µM | – | – | – | – | – | – | –
Fc1cccc(C[n+]2csc3ccccc32)c1 | – | – | – | – | – | ? | · | · | · | · | ·
O=C(NC(=S)N1CCN(Cc2ccccc2)CC1)c1cccnc1 | – | – | – | 17.7µM | – | ? | ? | – | – | – | –
COc1cc2c(=O)c(C(=O)c3ccc(C)c(C)c3)cn(Cc3ccccc3F)c2cc1OC | · | · | · | · | – | – | · | · | · | · | ·

High-throughput results (PubChem)
